# Source: PubChem BioAssay (NCI)
# Compounds without any hit were thinned out: in the full panel of roughly 79,000, 15% have a hit. Unmarked numbers belong to inactive results. Calls of active or inactive are those of the source. No stated cut-off is given here; in the data, active means growth inhibition above about 70%; inactive means the rest.
# Key:
# [1] = NCI Yeast Anticancer Drug Screen. Data for the wt1 strain (AID 149);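 further: 0% = growth of vehicle-treated wt1 cultures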; conditions: S. cerevisiae wt1 strain (SPY 50644) growth inhibition, active compounds read high
# In short: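 Using yeast strain wt1, compound-induced growth inhibition was determined against vehicle-treated cultures.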
# [2] = NCI Yeast Anticancer Drug Screen. Data for the rad50EPP+ strain (AID 151);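 further: 0% = growth of vehicle-treated control cultures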; conditions: S. cerevisiae rad50 mutant strain, active compounds read high
# In short: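 Growth inhibition read against vehicle controls in rad50EPP+ yeast, a strain altered in DNA damage repair, after compound exposure.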
# [3] = NCI Yeast Anticancer Drug Screen. Data for the mgt1 strain (AID 153); conditions: S. cerevisiae mgt1 mutant growth inhibition, active compounds read high
# In short: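 mgt1 yeast grown with test compound; read-out is growth inhibition versus vehicle-treated cultures.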
# [4] = NCI Yeast Anticancer Drug Screen. Data for the rad50 strain (AID 155);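 further: 0% = growth of vehicle-only cultures of the same strain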; conditions: S. cerevisiae rad50 strain growth inhibition, active compounds read high
# In short: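 Relative growth inhibition (compound vs vehicle) was measured in yeast with a defined repair-gene alteration.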
# [5] = NCI Yeast Anticancer Drug Screen. Data for the mec2-1 strain (AID 157); conditions: S. cerevisiae mec2-1 strain, active compounds read high
# In short: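 Yeast mec2-1 mutant treated with compound. Readout: growth inhibition vs vehicle controls.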
# [6] = NCI Yeast Anticancer Drug Screen. Data for the rad14 strain (AID 159);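 further: 0% = growth of vehicle-treated control cultures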; conditions: S. cerevisiae rad14 strain growth inhibition, active compounds read high
# In short: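 Screen for anticancer potential: a yeast strain altered in DNA damage repair is grown with compound, and reduced growth is quantified against vehicle controls.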
# [7] = NCI Yeast Anticancer Drug Screen. Data for the sgs1 mgt1 strain (AID 161);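 further: 0% = growth of cultures given vehicle only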; conditions: S. cerevisiae sgs1 mgt1 strain, active compounds read high
# In short: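 Test agents were incubated with a DNA-repair-mutant yeast strain. Growth was then read and compared against vehicle-treated controls.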
# [8] = NCI Yeast Anticancer Drug Screen. Data for the CLN2oe strain (AID 163);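 further: 0% = growth of vehicle-only control cultures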; conditions: S. cerevisiae CLN2oe strain, active compounds read high
# In short: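 Read-out: yeast growth inhibition, expressed relative to vehicle-only controls. The strain bears an engineered cell-cycle alteration.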
# [9] = NCI Yeast Anticancer Drug Screen. Data for the cln2 rad14 strain (AID 165);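 further: 0% = growth equal to vehicle treated cultures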; conditions: S. cerevisiae cln2 rad14 strain, active compounds read high
# In short: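 cln2 rad14 yeast strain; compound exposure; growth inhibition read vs vehicle controls.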
# [10] = NCI Yeast Anticancer Drug Screen. Data for the bub3 strain (AID 167); conditions: S. cerevisiae bub3 mutant strain, active compounds read high
# In short: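 Screening used yeast with an engineered genetic alteration affecting cell cycle control. Compound-exposed cultures were compared with vehicle cultures, and reduced growth was taken as inhibition.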
# [11] = NCI Yeast Anticancer Drug Screen. Data for the wt2 strain (AID 169);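 further: 0% = growth of vehicle-treated yeast cultures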; conditions: S. cerevisiae wt2 strain growth inhibition, active compounds read high
# In short: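 Read-out: growth inhibition versus vehicle-treated control cultures after compound exposure of the yeast strain.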
# [12] = NCI Yeast Anticancer Drug Screen. Data for the mlh1 strain (AID 171);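 further: 0% = growth of vehicle-treated control cultures of the same strain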; conditions: S. cerevisiae mlh1 strain growth inhibition, active compounds read high
# In short: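 Read-out: growth inhibition versus vehicle controls. Strain: engineered yeast with a defined DNA repair or cell cycle defect, compound-treated.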
# [13] = NCI Yeast Anticancer Drug Screen. Data for the sgs1 strain (AID 173);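 further: 0% = growth of vehicle-only control cultures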; conditions: S. cerevisiae sgs1 mutant, active compounds read high
# In short: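 Read-out: yeast growth inhibition relative to vehicle controls, following compound exposure of a strain with a defined DNA repair/cell cycle alteration.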
# [14] = NCI Yeast Anticancer Drug Screen. Data for the mlh1 rad18 strain (AID 175); conditions: S. cerevisiae mlh1 rad18 strain growth inhibition, active compounds read high
# In short: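 Yeast w/ defined DNA-repair lesions; compound exposure; growth vs vehicle controls → % inhibition.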
# [15] = NCI Yeast Anticancer Drug Screen. Data for the rad18 strain (AID 177); conditions: S. cerevisiae rad18 mutant growth inhibition, active compounds read high
# In short: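 Readout: growth inhibition vs vehicle controls. Cells: genetically altered yeast strain, DNA repair defect.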
# [16] = at 5.0 µM (retest, dose inferred, filed as 0.5)
# [17] = at 50.0 µM (retest, dose inferred, filed as 5.0)
smiles,measurement,setting,value
N#[N+]c1c([O-])c2ccccc2c2ccccc12,growth inhibition,[1]; at 1.2 µM,3%
same,growth inhibition,[1]; at 3.7 µM,4%
same,growth inhibition,[1]; at 11.0 µM,15%
same,growth inhibition,[1]; at 33.0 µM,30%
same,growth inhibition,[1]; at 100.0 µM,97% (active)
same,growth inhibition,[2]; at 1.2 µM,13%
same,growth inhibition,[2]; at 3.7 µM,32%
same,growth inhibition,[2]; at 11.0 µM,84% (active)
same,growth inhibition,[2]; at 33.0 µM,96% (active)
same,growth inhibition,[2]; at 100.0 µM,96% (active)
same,growth inhibition,[3]; at 1.2 µM,4%
same,growth inhibition,[3]; at 3.7 µM,15%
same,growth inhibition,[3]; at 11.0 µM,23%
same,growth inhibition,[3]; at 33.0 µM,39%
same,growth inhibition,[3]; at 100.0 µM,97% (active)
same,growth inhibition,[4]; at 1.2 µM,22%
same,growth inhibition,[4]; at 3.7 µM,46%
same,growth inhibition,[4]; [16],-23%
same,growth inhibition,[4]; at 11.0 µM,85% (active)
same,growth inhibition,[4]; at 33.0 µM,96% (active)
same,growth inhibition,[4]; [17],35%
same,growth inhibition,[4]; at 50.0 µM,92.7% (active)
same,growth inhibition,[4]; at 100.0 µM,96% (active)
same,growth inhibition,[5]; at 1.2 µM,0%
same,growth inhibition,[5]; at 3.7 µM,0%
same,growth inhibition,[5]; [16],-1%
same,growth inhibition,[5]; at 11.0 µM,7%
same,growth inhibition,[5]; at 33.0 µM,60%
same,growth inhibition,[5]; [17],36%
same,growth inhibition,[5]; at 50.0 µM,48.6%
same,growth inhibition,[5]; at 100.0 µM,97% (active)
same,growth inhibition,[6]; at 1.2 µM,3%
same,growth inhibition,[6]; at 3.7 µM,17%
same,growth inhibition,[6]; at 11.0 µM,25%
same,growth inhibition,[6]; at 33.0 µM,80% (active)
same,growth inhibition,[6]; at 100.0 µM,97% (active)
same,growth inhibition,[7]; [16],-5%
same,growth inhibition,[7]; [17],16%
same,growth inhibition,[7]; at 50.0 µM,76.2% (active)
same,growth inhibition,[8]; at 1.2 µM,4%
same,growth inhibition,[8]; at 3.7 µM,8%
same,growth inhibition,[8]; at 11.0 µM,18%
same,growth inhibition,[8]; at 33.0 µM,42%
same,growth inhibition,[8]; at 100.0 µM,95% (active)
same,growth inhibition,[9]; [16],-41%
same,growth inhibition,[9]; [17],2%
same,growth inhibition,[9]; at 50.0 µM,47.5%
same,growth inhibition,[10]; at 1.2 µM,12%
same,growth inhibition,[10]; at 3.7 µM,10%
same,growth inhibition,[10]; [16],-14%
same,growth inhibition,[10]; at 11.0 µM,24%
same,growth inhibition,[10]; at 33.0 µM,54%
same,growth inhibition,[10]; [17],22%
same,growth inhibition,[10]; at 50.0 µM,44%
same,growth inhibition,[10]; at 100.0 µM,95% (active)
same,growth inhibition,[11]; at 1.2 µM,2%
same,growth inhibition,[11]; at 3.7 µM,5%
same,growth inhibition,[11]; at 11.0 µM,12%
same,growth inhibition,[11]; at 33.0 µM,60%
same,growth inhibition,[11]; at 100.0 µM,98% (active)
same,growth inhibition,[12]; at 1.2 µM,-1%
same,growth inhibition,[12]; at 3.7 µM,-1%
same,growth inhibition,[12]; at 11.0 µM,20%
same,growth inhibition,[12]; at 33.0 µM,65%
same,growth inhibition,[12]; at 100.0 µM,97% (active)
same,growth inhibition,[13]; at 1.2 µM,0%
same,growth inhibition,[13]; at 3.7 µM,4%
same,growth inhibition,[13]; at 11.0 µM,20%
same,growth inhibition,[13]; at 33.0 µM,82% (active)
same,growth inhibition,[13]; at 100.0 µM,97% (active)
same,growth inhibition,[14]; [16],-29%
same,growth inhibition,[14]; [17],50%
same,growth inhibition,[14]; at 50.0 µM,86% (active)
same,growth inhibition,[15]; at 1.2 µM,30%
same,growth inhibition,[15]; at 3.7 µM,50%
same,growth inhibition,[15]; at 11.0 µM,93% (active)
same,growth inhibition,[15]; at 33.0 µM,98% (active)
same,growth inhibition,[15]; at 100.0 µM,96% (active)
COC(=O)c1cnc(Cl)c([N+](=O)[O-])c1,growth inhibition,[1]; at 1.2 µM,6%
same,growth inhibition,[1]; at 3.7 µM,15%
same,growth inhibition,[1]; at 11.0 µM,82% (active)
same,growth inhibition,[1]; at 33.0 µM,99% (active)
same,growth inhibition,[1]; at 100.0 µM,99% (active)
same,growth inhibition,[2]; at 1.2 µM,14%
same,growth inhibition,[2]; at 3.7 µM,48%
same,growth inhibition,[2]; at 11.0 µM,93% (active)
same,growth inhibition,[2]; at 33.0 µM,98% (active)
same,growth inhibition,[2]; at 100.0 µM,99% (active)
same,growth inhibition,[3]; at 1.2 µM,2%
same,growth inhibition,[3]; at 3.7 µM,23%
same,growth inhibition,[3]; at 11.0 µM,92% (active)
same,growth inhibition,[3]; at 33.0 µM,99% (active)
same,growth inhibition,[3]; at 100.0 µM,99% (active)
same,growth inhibition,[4]; at 1.2 µM,22%
same,growth inhibition,[4]; at 3.7 µM,75% (active)
same,growth inhibition,[4]; [16],79% (active)
same,growth inhibition,[4]; at 11.0 µM,97% (active)
same,growth inhibition,[4]; at 33.0 µM,99% (active)
same,growth inhibition,[4]; [17],98% (active)
same,growth inhibition,[4]; at 50.0 µM,99.5% (active)
same,growth inhibition,[4]; at 100.0 µM,99% (active)
same,growth inhibition,[5]; at 1.2 µM,5%
same,growth inhibition,[5]; at 3.7 µM,10%
same,growth inhibition,[5]; [16],41%
same,growth inhibition,[5]; at 11.0 µM,72% (active)
same,growth inhibition,[5]; at 33.0 µM,98% (active)
same,growth inhibition,[5]; [17],99% (active)
same,growth inhibition,[5]; at 50.0 µM,99.5% (active)
same,growth inhibition,[5]; at 100.0 µM,99% (active)
same,growth inhibition,[6]; at 1.2 µM,2%
same,growth inhibition,[6]; at 3.7 µM,18%
same,growth inhibition,[6]; at 11.0 µM,39%
same,growth inhibition,[6]; at 33.0 µM,97% (active)
same,growth inhibition,[6]; at 100.0 µM,99% (active)
same,growth inhibition,[7]; [16],47%
same,growth inhibition,[7]; [17],99% (active)
same,growth inhibition,[7]; at 50.0 µM,99.3% (active)
same,growth inhibition,[8]; at 1.2 µM,0%
same,growth inhibition,[8]; at 3.7 µM,5%
same,growth inhibition,[8]; at 11.0 µM,48%
same,growth inhibition,[8]; at 33.0 µM,97% (active)
same,growth inhibition,[8]; at 100.0 µM,99% (active)
same,growth inhibition,[9]; [16],2%
same,growth inhibition,[9]; [17],98% (active)
same,growth inhibition,[9]; at 50.0 µM,94.8% (active)
same,growth inhibition,[10]; at 1.2 µM,2%
same,growth inhibition,[10]; at 3.7 µM,7%
same,growth inhibition,[10]; [16],24%
same,growth inhibition,[10]; at 11.0 µM,85% (active)
same,growth inhibition,[10]; at 33.0 µM,98% (active)
same,growth inhibition,[10]; [17],99% (active)
same,growth inhibition,[10]; at 50.0 µM,98.9% (active)
same,growth inhibition,[10]; at 100.0 µM,99% (active)
same,growth inhibition,[11]; at 1.2 µM,4%
same,growth inhibition,[11]; at 3.7 µM,20%
same,growth inhibition,[11]; at 11.0 µM,88% (active)
same,growth inhibition,[11]; at 33.0 µM,99% (active)
same,growth inhibition,[11]; at 100.0 µM,99% (active)
same,growth inhibition,[12]; at 1.2 µM,3%
same,growth inhibition,[12]; at 3.7 µM,11%
same,growth inhibition,[12]; at 11.0 µM,92% (active)
same,growth inhibition,[12]; at 33.0 µM,99% (active)
same,growth inhibition,[12]; at 100.0 µM,100% (active)
same,growth inhibition,[13]; at 1.2 µM,5%
same,growth inhibition,[13]; at 3.7 µM,20%
same,growth inhibition,[13]; at 11.0 µM,88% (active)
same,growth inhibition,[13]; at 33.0 µM,98% (active)
same,growth inhibition,[13]; at 100.0 µM,99% (active)
same,growth inhibition,[14]; [16],72% (active)
same,growth inhibition,[14]; [17],98% (active)
same,growth inhibition,[14]; at 50.0 µM,98.5% (active)
same,growth inhibition,[15]; at 1.2 µM,4%
same,growth inhibition,[15]; at 3.7 µM,29%
same,growth inhibition,[15]; at 11.0 µM,95% (active)
same,growth inhibition,[15]; at 33.0 µM,98% (active)
same,growth inhibition,[15]; at 100.0 µM,99% (active)
